Assay outcomes (PubChem BioAssay)
hcDAF-12 act – activators of H. contortus DAF-12 nuclear receptor | 370,000 compounds, 1.4% hits | activation, % at 6.8 µM | HEK293 hcDAF-12 lit1-tk-luc reporter, luminescence; 0% DMSO, 100% Δ7-dafachronic acid;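 active = activation above the mean of all tested compounds plus 3 SD, cut at about 5.5% in these data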;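 note: 100% = response to 3 µM Δ7-dafachronic acid high control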
ssDAF-12 act – activators of S. stercoralis DAF-12 nuclear receptor | HEK293 ssDAF-12/GRIP1 lit1-tk-luc reporter, luminescence; % of 3 µM dafachronic acid response | activation, % at 6.8 µM | 370,000 compounds, 1% hits | AID 652126;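 active = activation above the mean over all tested compounds plus 3 SD, cut at about 0.9% in these data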;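 note: 0% = DMSO-only wells and 100% = 3 µM delta7-dafachronic acid wells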
Rev-erbA mod – modulates human Rev-erb alpha binding to DNA | activity, % at 10 µM | 370,000 compounds, 0.79% hits | Rev-erbα–FITC-DNA binding, fluorescence polarization, 90 min;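 active = activity above about 14%, limit read from the data; passing the limit was not always enough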;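 note: 0% = DMSO wells with 35 nM protein and 100% = DMSO wells with 750 nM protein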
DAX1 inh-1 – NR0B1 (DAX1) inhibition. AID 504766. 340,000 compounds, 0.99% hits. inhibition, % at 6.75 µM. HEK293 Gal4-DAX1 luciferase reporter, luminescence. P51843;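 active = inhibition above the mean over all tested compounds plus 3 SD, cut at about 4.2% in these data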;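 note: 0% = DAX1-transfected cells with DMSO and 100% = empty-vector control cells with DMSO; inhibition shows as a rise in luminescence from relieved DAX1 repression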
Target sequence (P51843 207-470 limits assumed): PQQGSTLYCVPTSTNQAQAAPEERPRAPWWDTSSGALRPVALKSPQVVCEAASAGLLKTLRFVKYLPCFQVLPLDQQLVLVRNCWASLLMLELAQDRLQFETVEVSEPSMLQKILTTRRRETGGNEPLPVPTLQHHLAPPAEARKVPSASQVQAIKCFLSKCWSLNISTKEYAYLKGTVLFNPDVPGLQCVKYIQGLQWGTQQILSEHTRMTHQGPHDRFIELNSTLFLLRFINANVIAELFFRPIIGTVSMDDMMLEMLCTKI
hgDAF12 agonist – hgDAF-12 agonism, primary luciferase screen | HEK293 GAL4-hgDAF12 UAS-luciferase reporter, agonist luminescence; normalized to butyrate control | activation, % at 6.8 µM | 370,000 compounds, 1.8% hits | AID 687014;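 active = activation above a cutoff set at the mean of all screened compounds plus 3 SD, cut at about 10% in these data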;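 note: 0% = DMSO wells and 100% = sodium butyrate wells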
DAX1 inh-2 – DAX1 (NR0B1) inhibition, primary screen | AID 652010 | HEK293T StAR-luciferase reporter, SF-1/DAX-1 repression relief | 370,000 compounds, 1.1% hits | inhibition, % at 6.8 µM;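 active = inhibition above the mean over all tested compounds plus 3 SD, cut at about 3.6% in these data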;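 note: 0% = DAX-1 cells with DMSO and 100% = cells lacking DAX-1 with DMSO; higher inhibition means more luminescence from relief of DAX-1 repression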
LXRb hcDAF ctr – activates human LXR-beta, counter-screen for hcDAF-12 agonists; shares compounds with hcDAF-12 act; HEK293 Gal4-LXR tk-luc reporter, luminescence, 24 h; normalized: DMSO 0%, positive control 100%; activation, % at 6.8 µM; 3,400 tested, under 10 active;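 active = mean percent activation of the reporter above a cutoff set as the average over tested compounds plus their standard deviation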
hcDAF12 conf – hcDAF-12 agonism, confirmation assay; shares compounds with hcDAF-12 act; HEK293 hcDAF-12 lit1-tk-luc reporter, luminescence; % of Δ7-dafachronic acid response; activation, % at 6.8 µM; 3,400 compounds, 61% hits;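 active = mean activation across triplicate tests above the threshold derived from the earlier primary screen, cut at about 5.5% in these data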;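 note: 0% = DMSO only wells and 100% = 3 µM Δ7-dafachronic acid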
hgDAF12 conf – confirmation of H. glycines DAF-12 agonists. shares compounds with hgDAF12 agonist. HEK293 GAL4-hgDAF12 luciferase reporter, agonist mode; percent of butyrate response. activation, % at 6.8 µM. 3,300 compounds, 80% hits. AID 743050;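 active = mean activation over triplicate wells above the hit cutoff derived from the earlier primary screen, cut at about 11% in these data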;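 note: 0% = DMSO low control and 100% = 2 mM sodium butyrate high control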
LXRb DAF12 ctr – counter-screen for DAF-12 agonists: agonists of human LXR-beta. shares compounds with hgDAF12 agonist. HEK293 Gal4-LXR luciferase reporter, 24 h. activation, % at 6.8 µM. 3,300 tested, under 10 active. AID 743051;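 active = mean activation of the triplicate above a set limit carried over from the primary screen, none filed active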
Numbers without * were called inactive; . = no result shown. A selection: hits, their analogues and other compounds. The true share with any hit is near 4.8%.

SMILES	hcDAF-12 act	ssDAF-12 act	Rev-erbA mod	DAX1 inh-1	hgDAF12 agonist	DAX1 inh-2	LXRb hcDAF ctr	hcDAF12 conf	hgDAF12 conf	LXRb DAF12 ctr
COc1ccc(-n2cc(COC(=O)NCCc3c[nH]c4ccccc34)nn2)cc1	0	-2	-2	.	0	-1	.	.	.	.
O=C1OC(Cc2ccccn2)C(O)=C1C1=NCCCN1 (stereo not given)	0	0	9	-1	3	1	.	.	.	.
O=C(Nc1nccs1)c1ccc2ccccc2n1	18*	3.6*	5	1	18*	2	2	16*	23*	1
CCOC(=O)c1ccccc1S(=O)(=O)N1CCN(c2nc(-c3cccs3)nc3ccccc23)CC1	-5	-2	-6	.	1	.	.	.	.	.
O=C(Nc1nccs1)C1=COCCO1	0	-1	2	2	2	-1	.	.	.	.
Cc1cc(C)c2c(N)c(C(=O)Nc3ccc(F)cc3)sc2n1	8.8*	0	-8	3	14*	3	2	16*	24*	1
CC(C)c1ccc(NC(=O)COc2ccc(F)cc2C(=O)c2cnn(-c3ccccc3)c2)cc1	12*	2.2*	8	1	18*	4.1*	1	14*	17*	0
Cc1ccn2cc(-c3ccc(Br)cc3)nc2c1	12*	1	-2	-3	14*	3.7*	1	8.4*	13*	1
S=C(NCCc1ccccc1)NC1CCC(NC(=S)NCCc2ccccc2)CC1 (stereo not given)	-1	-1	-3	-1	-1	-1	.	.	.	.
CC(C)(C)NC(=O)CSc1nnc(NC(=O)c2ccccc2Cl)s1	0	-1	-5	4	5	1	.	.	.	.
O=C(NC1CCCC1)c1cc(-c2ccccc2Cl)on1	8.0*	0	-5	1	14*	1	1	3	16*	1
O=C(NCCCn1ccnc1)c1cc(-c2cccs2)on1	7.6*	0	1	4	53*	-1	0	4	51*	0
Fc1ccc(-c2csc(Nc3ccccn3)n2)cc1	21*	4.3*	6	3	20*	2	2	16*	26*	1
COc1ccc(/C=N\NC(=O)C2CCCC2)cc1Br	1	-1	-5	0	4	3	.	.	.	.
CCCCCCn1cnc2c(oc3nc4c(cc32)CCCC4)c1=O	0	-1	-1	-1	7	1	.	.	.	.
O=C(CNc1ccccc1)N/N=C/c1ccc2c(c1)OCO2	0	-1	-3	-1	0	0	.	.	.	.
O=C(Nc1cccc(Cl)c1)c1cnn2cccnc12	7.7*	0	-3	2	17*	3	1	7.5*	14*	1
CCOC(=O)c1csc(-c2sccc2Br)n1	7.0*	0.9*	-2	3	16*	3	1	5.8*	16*	1
CCCCc1nnc(NC(=O)Cn2cnc3ccccc3c2=O)s1	0	-2	-3	0	-3	-1	.	.	.	.
O=C(Nc1nc2ccc(F)cc2s1)c1cccs1	19*	2.7*	2	1	18*	3	1	8.1*	19*	1
Cc1ccc2c(c1)C(CS(=O)(=O)NCC(C)C)NC2 (stereo not given)	1	-1	-6	.	-1	-1	.	.	.	.
Clc1ccccc1Nc1nnc(-c2ccncc2)s1	11*	1	2	-3	17*	4.4*	1	6.7*	17*	1
CCCCCCCCN1C(=O)[C@@H](CC(=O)NCCCOC)C[C@@]2(C(=O)OC)C1=C[C@H](C(C)(C)C)O[C@@H]2C	-1	-1	2	.	1	-1	.	.	.	.
CCn1c(/C=C/c2ccccc2)nc2ccccc21	11*	1.4*	-4	0	15*	3.9*	1	12*	17*	1
c1cncc(-c2noc(-c3ccc4ccccc4c3)n2)c1	8.8*	1.0*	1	0	17*	3	1	5	19*	1
SMILES	hcDAF-12 act	ssDAF-12 act	Rev-erbA mod	DAX1 inh-1	hgDAF12 agonist	DAX1 inh-2	LXRb hcDAF ctr	hcDAF12 conf	hgDAF12 conf	LXRb DAF12 ctr
CCCc1nc2cc(C)c(Br)c(C)n2c1Cc1ccc(OC)cc1C	3	0	3	.	3	-2	.	.	.	.
O=C(Nc1ccc2c(c1)OCCO2)c1cccc(Cl)c1	9.9*	0	9	3	18*	2	1	4	15*	1
CCCC(=O)OC[C@H]1CN([C@H](C)c2ccccc2)S(=O)(=O)c2c(F)cccc2O1	-1	0	-1	.	-1	1	.	.	.	.
CN(CCO)c1cccc2c1S(=O)(=O)N(Cc1cn(Cc3cccc(F)c3)nn1)Cc1ccccc1O2	-3	-1	1	.	-1	0	.	.	.	.
CCOC(=O)c1c(C)oc2c1cc(O)c1ccccc12	13*	3.1*	5	4	17*	3	1	13*	20*	1
c1csc(-c2nc3ccccc3[nH]2)c1	1	-1	-1	0	7	1	.	.	.	.
COc1cc(C2=NOC(C(=O)NCc3ccco3)C2)cc(OC)c1OC (stereo not given)	-1	-1	2	-1	1	-2	.	.	.	.
C[C@@H](CO)N(Cc1cn(Cc2ccccc2)nn1)S(=O)(=O)c1ccc(F)cc1Br	-2	-1	6	.	-1	0	.	.	.	.
Cc1nc(NC(=O)c2cc3ccccc3o2)sc1C	10*	0	-4	-1	14*	2	2	8.1*	17*	1
C#CCNC(=O)C[C@@H]1C(=O)N(Cc2ccc(OC)cc2)/C2=C/CCCCC[C@@]21C(=O)OCC	-1	-2	-1	.	-2	-1	.	.	.	.
Cc1ccc(NC(=O)c2onc(C)c2Cl)cc1	9.1*	1	10	2	18*	3	1	12*	16*	0
